Drawing on article PMC12350791, this text covers cross-linked residues for seven substances.

Sequence of DDX39B, Q13838 (Q13838 whole entry): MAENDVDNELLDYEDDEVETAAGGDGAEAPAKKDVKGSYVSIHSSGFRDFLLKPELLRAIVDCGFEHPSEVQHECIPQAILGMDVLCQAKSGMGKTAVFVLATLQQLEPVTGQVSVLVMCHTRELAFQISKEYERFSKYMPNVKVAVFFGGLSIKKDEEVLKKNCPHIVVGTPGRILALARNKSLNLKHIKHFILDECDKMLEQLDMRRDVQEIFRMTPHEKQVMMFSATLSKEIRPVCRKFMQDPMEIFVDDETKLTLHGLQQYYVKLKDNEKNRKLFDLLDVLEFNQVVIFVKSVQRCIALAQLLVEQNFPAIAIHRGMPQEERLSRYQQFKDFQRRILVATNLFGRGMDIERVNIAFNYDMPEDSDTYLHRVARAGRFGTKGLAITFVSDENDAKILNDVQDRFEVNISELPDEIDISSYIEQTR
Sequence of DDX39A, O00148 (O00148 whole entry): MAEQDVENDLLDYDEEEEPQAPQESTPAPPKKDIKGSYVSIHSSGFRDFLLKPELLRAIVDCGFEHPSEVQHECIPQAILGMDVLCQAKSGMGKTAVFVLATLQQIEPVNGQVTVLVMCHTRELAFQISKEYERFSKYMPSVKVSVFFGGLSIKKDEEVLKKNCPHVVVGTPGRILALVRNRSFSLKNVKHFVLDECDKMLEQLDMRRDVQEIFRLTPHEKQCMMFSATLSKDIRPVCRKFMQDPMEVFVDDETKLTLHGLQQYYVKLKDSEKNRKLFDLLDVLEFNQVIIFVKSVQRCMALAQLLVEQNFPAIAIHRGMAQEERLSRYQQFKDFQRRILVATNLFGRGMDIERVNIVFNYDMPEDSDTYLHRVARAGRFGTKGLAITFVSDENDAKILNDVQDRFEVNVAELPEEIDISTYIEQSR
Sequence of ERH, P84090 (P84090 whole entry): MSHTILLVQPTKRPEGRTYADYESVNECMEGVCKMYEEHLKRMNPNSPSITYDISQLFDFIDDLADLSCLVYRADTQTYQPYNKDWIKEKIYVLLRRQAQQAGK

The target in one experiment is ACTR2 (UniProt P61160). The experiment is described as follows: cross-linking mass spectrometry. As to conditions: DSBSO, in cells or nuclear extract, not told apart.
With ARPC4, P59998, the cross-linked residues result is recorded as “K44 - K322”.
Still for that read-out and setting: as for ARPC3, O15145, the entry is “K61 - K46”.
For the substance ARPC1B, O15143, the cross-linked residues result was “K49 - K219”.
As to ACTR3, P61158, the cross-linked residues result is “K348 - K46”.

For a further experiment, the target named is CHTOP (UniProt Q9Y3Y2). The experiment is described as follows: cross-linking mass spectrometry. The settings on record: DSBSO, in cells or nuclear extract, not told apart.
Sequence of CHTOP (Q9Y3Y2 whole entry): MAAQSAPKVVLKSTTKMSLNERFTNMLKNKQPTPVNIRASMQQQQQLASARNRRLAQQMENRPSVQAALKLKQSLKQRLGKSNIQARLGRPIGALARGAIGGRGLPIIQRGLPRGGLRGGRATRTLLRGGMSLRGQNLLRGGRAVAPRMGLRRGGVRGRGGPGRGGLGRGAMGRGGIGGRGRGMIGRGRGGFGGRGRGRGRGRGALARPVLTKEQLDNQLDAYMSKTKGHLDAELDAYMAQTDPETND
As to DDX39A, O00148, the cross-linked residues result is on record as “K187 - K226”.
ERH, P84090: the cross-linked residues entry is given as “K90 - K30”.
As to DDX39B, Q13838, the cross-linked residues entry is “K188 - K226”.
